{"source": "PubChem BioAssay AID2782", "about": "(National Center for Advancing Translational Sciences (NCATS), 2010)", "note": "Results filed as inconclusive are left out. Calls of active or inactive are those of the source. The call rests on the fitted dose curve; in most records, active means well fitted inhibition curve with a large enough effect in the polarisation, with a control signal flat (not every such curve was filed as active); inconclusive means small, poorly fitted or top-dose-only effect, or effect the other way, or a change in a side signal; inactive means no such curve, though single readings can be large or run the other way; the % refers to the polarisation. On the % scale 0 is the no-effect control and ±100 the full control effect; potency means the concentration at half of the fitted maximal effect."}
{"assay": "Confirmation of Inhibitors Targeting the Menin-MLL Interaction in MLL Related Leukemias: Competition With Texas Red Labeled MLL-derived Mutant Peptide", "conditions": "fluorescence polarization, Texas Red MLL peptide displacement; series mostly up to 94.6 µM; FP change, negative = inhibition: at the top concentration", "how_it_was_run": "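FP competition using menin at 200 nM with Texas Red-labeled mutant MLL peptide (50 nM) plus fluorescein MLL-w.t. peptide (25 nM) in 50 mM Tris-HCl pH 7.5, 50 mM NaCl, 1 mM DTT, 0.05% BSA; compound added, 1 hr ambient; polarization read per label.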"}
{"compound": "Cc1sc2ncnc(NC3CCN(Cc4ccccc4)CC3)c2c1C", "Potency": "28.2 µM (active)"}
{"compound": "Cc1nc(N2CCN(C)CC2)c2c3c(sc2n1)CCCC3", "Potency": "126 µM (active)"}
{"compound": "CCn1ncc(C(=O)Nc2cc(C)on2)c1C", "FP change, negative = inhibition": "-7.12% (inactive)"}
{"compound": "CCCn1c(=O)c(C(=O)Nc2ccccc2C(=O)OCC)c(O)c2ccccc21", "FP change, negative = inhibition": "21.8% [at 288 µM] (inactive)"}
{"compound": "NC(=O)c1ccc(NC(=O)c2cncn2-c2ccccc2)cc1", "FP change, negative = inhibition": "8.85% (inactive)"}
{"compound": "CC(NC(=O)c1cnc2ccccc2n1)c1ccccc1", "note": "(configuration not stated)", "FP change, negative = inhibition": "-13.3% [at 288 µM] (inactive)"}
{"compound": "COc1ccccc1N(CC1CO1)S(=O)(=O)c1ccccc1", "note": "(configuration not stated)", "FP change, negative = inhibition": "6.9% (inactive)"}
{"compound": "O=C(CC(Sc1ccc(Br)cc1)C(=O)O)c1ccc(F)cc1", "note": "(configuration not stated)", "FP change, negative = inhibition": "4.23% [at 288 µM] (inactive)"}
{"compound": "NC(=O)[C@@H]1CCCNc2c(I)cc([N+](=O)[O-])cc2C(=O)N[C@@H](CCCN=C(N)N)C(=O)N[C@@H](CCCN=C(N)N)C(=O)N1", "Potency": "141 µM (active)"}
{"compound": "CCOC(=O)c1cnc2ccc(OC)cc2c1Nc1ccc(N2CCN(C)CC2)cc1", "Potency": "141 µM (active)"}
{"compound": "COCCNC(=O)C(OC(=O)c1nsc(Cl)c1Cl)C(C)C", "note": "(configuration not stated)", "FP change, negative = inhibition": "11.4% (inactive)"}
{"compound": "O=C1Cc2ccccc2Sc2c(OCCN3CCCCC3)cccc21", "Potency": "126 µM (active)"}
{"compound": "O=c1cc(O)c2ccccc2n1Cc1ccccc1F", "FP change, negative = inhibition": "-12.4% (inactive)"}
{"compound": "NC(=NCCCCCCN=C(N)/N=C(\\N)Nc1ccc(Cl)cc1)/N=C(\\N)Nc1ccc(Cl)cc1", "Potency": "70.8 µM (active)"}
{"compound": "CC(=O)O[C@H]1CSC[C@H]1NC(=O)c1ccccc1", "FP change, negative = inhibition": "7.12% (inactive)"}
{"compound": "COC(=O)COc1ccc(C(C2C(=O)CC(C)(C)CC2=O)C2C(=O)CC(C)(C)CC2=O)cc1", "FP change, negative = inhibition": "-18% (inactive)"}
{"compound": "O=C(NC(=S)Nc1nc(-c2ccc(Br)cc2)cs1)c1cccnc1", "FP change, negative = inhibition": "31.5% [at 288 µM] (inactive)"}
{"compound": "N#Cc1ccc(Cl)cc1NC(=O)CNCc1cccs1", "FP change, negative = inhibition": "2.73% (inactive)"}
{"compound": "O=C(Cn1nc(-c2ccccc2)ccc1=O)N1CCCCC1", "FP change, negative = inhibition": "-9.46% [at 288 µM] (inactive)"}
{"compound": "COc1ccc(OC)c(C(c2c(C)[nH][nH]c2=O)c2c(C)[nH][nH]c2=O)c1", "FP change, negative = inhibition": "-9.46% [at 288 µM] (inactive)"}
{"compound": "COc1ccc(OCCCn2ccnc2)cc1", "FP change, negative = inhibition": "-7.95% (inactive)"}
{"compound": "CCOc1ccc(NC(=O)c2cccc(OC(=S)N3CCC(C)CC3)c2)cc1", "FP change, negative = inhibition": "40.8% [at 288 µM] (inactive)"}
{"compound": "COc1ccccc1CNCC(=O)Nc1ccc(C#N)cc1", "FP change, negative = inhibition": "-25.5% [at 288 µM] (inactive)"}
{"compound": "CCC(=O)Nc1ccc(-c2cc(-c3ccccc3)nc(-c3ccc(NC(=O)CC)cc3)n2)cc1", "Potency": "39.8 µM (active)"}
{"compound": "Cc1cnc(NC(=O)C2C(=O)c3ccccc3S(=O)(=O)N2C)s1", "note": "(configuration not stated)", "FP change, negative = inhibition": "8.84% [at 288 µM] (inactive)"}
{"compound": "CN(C)C(CNc1ncnc2sc3c(c12)CCCCC3)c1ccco1", "note": "(configuration not stated)", "Potency": "141 µM (active)"}
{"compound": "COc1ccc(Cn2nnnc2C(c2ccc3ncccc3c2)N2CCN(C3CCCCC3)CC2)cc1", "note": "(configuration not stated)", "Potency": "89.1 µM (active)"}
{"compound": "O=C(c1cc2c(=O)n3ccccc3nc2s1)N1CCOCC1", "FP change, negative = inhibition": "-18.6% [at 288 µM] (inactive)"}
{"compound": "Cn1ncc2c(N3CCCCC3)nc(NCCCO)nc21", "FP change, negative = inhibition": "-1.8% (inactive)"}
{"compound": "COc1ccc(CC(=O)Nc2ccc(-c3nnc(-c4ccccc4)o3)cc2)cc1", "FP change, negative = inhibition": "36.9% (inactive)"}
{"compound": "COc1ccc(CN2CCN(C(C)C(=O)N(C)Cc3cccc(F)c3)CC2)cc1OC", "note": "(configuration not stated)", "FP change, negative = inhibition": "23.5% (inactive)"}
{"compound": "O=C(NC1CCN(c2ncccn2)CC1)c1c(F)cccc1F", "FP change, negative = inhibition": "-9.09% [at 288 µM] (inactive)"}
